# Test results published in ChEMBL document CHEMBL2218924, “A broad activity screen in support of a chemogenomic map for kinase signalling research and drug discovery” (Biochem J, 2013).
# Columns and labels:
# [1] = target: T1, Ephrin type-A receptor 3 (Homo sapiens) (UniProt P29320); conditions: at 10 µM
# T1 sequence (whole entry): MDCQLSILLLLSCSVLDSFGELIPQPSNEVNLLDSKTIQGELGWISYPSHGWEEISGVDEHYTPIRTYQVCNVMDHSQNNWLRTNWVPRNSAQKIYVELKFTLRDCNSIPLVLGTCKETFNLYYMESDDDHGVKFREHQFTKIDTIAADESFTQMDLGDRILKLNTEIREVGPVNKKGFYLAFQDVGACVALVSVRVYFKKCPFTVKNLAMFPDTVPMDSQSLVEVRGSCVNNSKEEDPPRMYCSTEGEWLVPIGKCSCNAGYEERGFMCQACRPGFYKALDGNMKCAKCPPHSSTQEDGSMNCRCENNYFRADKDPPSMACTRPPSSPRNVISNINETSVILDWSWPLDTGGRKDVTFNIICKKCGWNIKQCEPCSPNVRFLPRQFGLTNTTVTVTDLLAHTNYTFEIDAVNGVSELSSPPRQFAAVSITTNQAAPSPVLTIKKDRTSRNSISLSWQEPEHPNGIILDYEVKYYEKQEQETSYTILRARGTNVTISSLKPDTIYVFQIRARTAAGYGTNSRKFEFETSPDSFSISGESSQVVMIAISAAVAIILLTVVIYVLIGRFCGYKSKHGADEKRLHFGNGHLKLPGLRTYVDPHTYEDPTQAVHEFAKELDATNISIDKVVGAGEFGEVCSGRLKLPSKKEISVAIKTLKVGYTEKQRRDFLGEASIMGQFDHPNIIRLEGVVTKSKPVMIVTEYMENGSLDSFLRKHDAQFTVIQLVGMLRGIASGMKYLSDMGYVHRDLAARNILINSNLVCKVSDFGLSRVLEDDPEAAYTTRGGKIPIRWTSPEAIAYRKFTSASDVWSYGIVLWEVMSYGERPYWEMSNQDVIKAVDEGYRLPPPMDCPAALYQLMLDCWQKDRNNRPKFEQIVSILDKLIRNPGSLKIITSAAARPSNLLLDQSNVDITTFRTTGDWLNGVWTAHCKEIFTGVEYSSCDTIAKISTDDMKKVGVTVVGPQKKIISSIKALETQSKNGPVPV
# [2] = target: Ephrin type-A receptor 4 (Homo sapiens) (UniProt P54764); conditions: at 1 µM
# [3] = target: Ephrin type-A receptor 4 (Homo sapiens) (UniProt P54764); conditions: at 10 µM
# [4] = target: Ephrin type-A receptor 5 (Homo sapiens) (UniProt P54756); conditions: at 1 µM
# [5] = target: Ephrin type-A receptor 5 (Homo sapiens) (UniProt P54756); conditions: at 10 µM
# [6] = target: Ephrin type-A receptor 7 (Homo sapiens) (UniProt Q15375); conditions: at 1 µM
# [7] = target: Ephrin type-A receptor 7 (Homo sapiens) (UniProt Q15375); conditions: at 10 µM
# [8] = target: T2, Ephrin type-A receptor 8 (Homo sapiens) (UniProt P29322); conditions: at 1 µM
# T2 sequence (whole entry): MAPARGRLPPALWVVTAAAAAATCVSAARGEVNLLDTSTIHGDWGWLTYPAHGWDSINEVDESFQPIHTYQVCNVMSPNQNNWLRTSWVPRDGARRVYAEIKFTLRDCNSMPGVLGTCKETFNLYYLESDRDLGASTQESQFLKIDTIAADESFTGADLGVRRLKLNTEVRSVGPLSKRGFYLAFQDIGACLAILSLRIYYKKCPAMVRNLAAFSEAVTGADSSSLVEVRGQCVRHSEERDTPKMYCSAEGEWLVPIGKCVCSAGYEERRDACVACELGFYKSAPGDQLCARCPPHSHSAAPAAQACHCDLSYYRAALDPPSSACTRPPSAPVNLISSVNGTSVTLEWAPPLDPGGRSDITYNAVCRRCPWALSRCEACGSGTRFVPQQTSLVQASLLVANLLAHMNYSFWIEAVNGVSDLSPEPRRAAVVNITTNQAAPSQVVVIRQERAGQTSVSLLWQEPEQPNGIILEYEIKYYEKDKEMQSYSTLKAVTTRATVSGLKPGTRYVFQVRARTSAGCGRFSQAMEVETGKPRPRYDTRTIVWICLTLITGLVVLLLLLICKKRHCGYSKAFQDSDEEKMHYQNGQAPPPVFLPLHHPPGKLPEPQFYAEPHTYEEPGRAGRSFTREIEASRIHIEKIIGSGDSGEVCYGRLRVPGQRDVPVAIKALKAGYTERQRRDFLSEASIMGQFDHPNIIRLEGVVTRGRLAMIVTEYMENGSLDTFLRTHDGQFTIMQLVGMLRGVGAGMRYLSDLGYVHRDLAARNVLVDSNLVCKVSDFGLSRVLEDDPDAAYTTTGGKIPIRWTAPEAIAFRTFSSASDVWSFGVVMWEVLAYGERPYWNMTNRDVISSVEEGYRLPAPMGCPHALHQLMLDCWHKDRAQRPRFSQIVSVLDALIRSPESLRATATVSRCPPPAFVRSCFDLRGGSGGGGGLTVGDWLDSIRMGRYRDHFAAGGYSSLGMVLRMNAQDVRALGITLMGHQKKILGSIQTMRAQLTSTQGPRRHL
# [9] = target: T2, Ephrin type-A receptor 8 (Homo sapiens); conditions: at 10 µM
# Chain of Ephrin type-A receptor 4 (Homo sapiens) (P54764 whole entry): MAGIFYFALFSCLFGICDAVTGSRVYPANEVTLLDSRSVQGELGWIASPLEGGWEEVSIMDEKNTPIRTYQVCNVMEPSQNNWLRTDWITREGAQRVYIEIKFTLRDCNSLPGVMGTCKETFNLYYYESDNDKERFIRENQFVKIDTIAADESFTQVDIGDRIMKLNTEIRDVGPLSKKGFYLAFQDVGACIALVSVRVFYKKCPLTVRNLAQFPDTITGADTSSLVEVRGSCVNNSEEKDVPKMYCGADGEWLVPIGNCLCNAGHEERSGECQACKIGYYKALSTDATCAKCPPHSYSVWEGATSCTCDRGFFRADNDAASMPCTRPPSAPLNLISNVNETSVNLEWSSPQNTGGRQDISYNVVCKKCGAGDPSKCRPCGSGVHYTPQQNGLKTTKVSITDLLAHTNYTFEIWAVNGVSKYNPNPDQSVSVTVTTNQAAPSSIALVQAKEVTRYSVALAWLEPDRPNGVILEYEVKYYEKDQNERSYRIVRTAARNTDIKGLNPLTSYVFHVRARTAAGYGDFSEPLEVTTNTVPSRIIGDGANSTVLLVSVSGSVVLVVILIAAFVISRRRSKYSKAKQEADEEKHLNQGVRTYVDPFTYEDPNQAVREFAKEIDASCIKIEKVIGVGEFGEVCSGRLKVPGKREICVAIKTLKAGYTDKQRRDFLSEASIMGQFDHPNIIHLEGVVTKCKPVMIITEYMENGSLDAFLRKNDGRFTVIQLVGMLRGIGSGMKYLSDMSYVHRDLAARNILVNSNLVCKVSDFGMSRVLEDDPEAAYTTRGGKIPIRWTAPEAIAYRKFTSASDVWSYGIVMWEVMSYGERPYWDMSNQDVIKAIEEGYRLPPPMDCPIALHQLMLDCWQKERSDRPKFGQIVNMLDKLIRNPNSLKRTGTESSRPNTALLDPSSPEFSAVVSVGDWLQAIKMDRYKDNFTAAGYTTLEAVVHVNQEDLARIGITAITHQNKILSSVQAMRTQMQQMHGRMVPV
# Chain of Ephrin type-A receptor 7 (Homo sapiens) (Q15375 28-998 limits assumed): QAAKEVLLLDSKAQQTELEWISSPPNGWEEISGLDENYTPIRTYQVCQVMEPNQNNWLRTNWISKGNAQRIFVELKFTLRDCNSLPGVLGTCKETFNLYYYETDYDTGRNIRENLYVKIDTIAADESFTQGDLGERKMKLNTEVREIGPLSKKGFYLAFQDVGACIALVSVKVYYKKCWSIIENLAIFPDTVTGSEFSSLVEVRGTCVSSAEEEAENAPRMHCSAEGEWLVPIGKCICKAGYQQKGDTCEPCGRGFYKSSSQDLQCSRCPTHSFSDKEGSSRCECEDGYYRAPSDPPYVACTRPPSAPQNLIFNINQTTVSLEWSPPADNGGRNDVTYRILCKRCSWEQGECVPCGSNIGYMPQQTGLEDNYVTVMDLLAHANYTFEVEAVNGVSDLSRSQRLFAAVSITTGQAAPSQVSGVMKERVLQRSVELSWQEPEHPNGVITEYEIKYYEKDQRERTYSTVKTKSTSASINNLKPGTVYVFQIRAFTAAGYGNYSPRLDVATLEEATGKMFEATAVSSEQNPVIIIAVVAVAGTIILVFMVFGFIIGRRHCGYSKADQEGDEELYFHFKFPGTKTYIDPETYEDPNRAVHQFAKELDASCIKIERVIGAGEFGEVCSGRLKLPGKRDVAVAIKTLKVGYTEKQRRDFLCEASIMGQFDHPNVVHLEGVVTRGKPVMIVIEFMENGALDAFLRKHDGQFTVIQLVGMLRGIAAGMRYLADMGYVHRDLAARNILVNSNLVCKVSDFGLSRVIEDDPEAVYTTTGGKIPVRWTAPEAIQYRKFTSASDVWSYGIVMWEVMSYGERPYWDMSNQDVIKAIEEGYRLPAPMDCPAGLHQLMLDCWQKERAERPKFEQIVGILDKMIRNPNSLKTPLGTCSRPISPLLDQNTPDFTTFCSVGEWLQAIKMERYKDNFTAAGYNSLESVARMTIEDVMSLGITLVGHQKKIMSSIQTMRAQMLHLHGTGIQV
# Chain of Ephrin type-A receptor 5 (Homo sapiens) (P54756 whole entry): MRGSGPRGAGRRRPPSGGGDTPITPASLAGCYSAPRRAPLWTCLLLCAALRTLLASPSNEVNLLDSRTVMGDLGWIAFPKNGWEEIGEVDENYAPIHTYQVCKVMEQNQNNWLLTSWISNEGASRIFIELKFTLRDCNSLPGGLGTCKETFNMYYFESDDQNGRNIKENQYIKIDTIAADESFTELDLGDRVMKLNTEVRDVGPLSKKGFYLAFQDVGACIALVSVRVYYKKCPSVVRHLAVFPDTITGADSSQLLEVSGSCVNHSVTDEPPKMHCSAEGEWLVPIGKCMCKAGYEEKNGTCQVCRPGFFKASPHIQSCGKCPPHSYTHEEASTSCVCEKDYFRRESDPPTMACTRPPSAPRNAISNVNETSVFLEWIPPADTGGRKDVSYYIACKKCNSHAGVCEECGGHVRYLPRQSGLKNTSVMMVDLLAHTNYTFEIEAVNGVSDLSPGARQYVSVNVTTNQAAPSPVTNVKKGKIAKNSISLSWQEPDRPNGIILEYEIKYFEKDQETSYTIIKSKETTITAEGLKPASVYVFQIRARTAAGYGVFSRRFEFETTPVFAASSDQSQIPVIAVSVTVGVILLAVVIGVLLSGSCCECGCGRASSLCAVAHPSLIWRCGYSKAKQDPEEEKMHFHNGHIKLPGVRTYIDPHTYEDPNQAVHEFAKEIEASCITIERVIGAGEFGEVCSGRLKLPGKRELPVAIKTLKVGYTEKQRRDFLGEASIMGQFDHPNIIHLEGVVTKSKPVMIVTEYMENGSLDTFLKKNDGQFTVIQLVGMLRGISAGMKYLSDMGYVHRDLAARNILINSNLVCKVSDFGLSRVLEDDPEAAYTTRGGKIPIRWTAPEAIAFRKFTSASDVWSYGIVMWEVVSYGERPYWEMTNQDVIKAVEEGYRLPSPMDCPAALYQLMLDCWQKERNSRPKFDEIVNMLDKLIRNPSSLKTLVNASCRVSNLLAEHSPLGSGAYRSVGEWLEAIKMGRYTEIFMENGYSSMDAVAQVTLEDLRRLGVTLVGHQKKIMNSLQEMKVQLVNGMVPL
smiles,measurement,setting,value
Oc1c2ccccc2c2c3c(cccc13)N=N2,residual activity,[1],48%
same,residual activity,[2],105%
same,residual activity,[3],106%
same,residual activity,[4],115%
same,residual activity,[5],63%
same,residual activity,[6],80%
same,residual activity,[7],41%
same,residual activity,[8],92%
same,residual activity,[9],76%
